Source: PubChem
Rows were chosen to be rich in hits. Some 2.9% of all compounds tested hit in one or more screens of this group.
SNCA expr inh: Primary qHTS assay for inhibitors of alpha-synuclein gene (SNCA) expression; actives 0.17% (n = 140,000); HEK-293 SNCA-luciferase knock-in, luminescence, 24 h; AID 1671194, 2021; Potency, µM (doses to about 57.2 µM), for the others: at the highest dose activity change, negative = inhibition, hits mostly inhibitors;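 also: potency is read from the fitted curve at half-maximal effect; plate controls were DMSO cells for no effect and cell-free wells for full effect; nearly all actives have a fitted effect of over 45% in size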
IP6K1 inh: Primary qHTS assay for small molecule inhibitors of Inositol hexaphosphate kinase 1 (IP6K1) | IP6K1 kinase, ADP-Glo luminescence, 2 h; active compounds read low | activity change, % (series mostly up to about 58 µM) | actives 0.81% (n = 140,000) | AID 1645851, 2021; in the data active = activity change below about -25%; also: % is scaled to controls: 0 for no effect and ±100 for the full control effect
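ADP-Glo luminescence measures ADP made by human IP6K1 during a 2 h RT reaction with ATP/IP6 (mix at 1.3 mM/130 uM); top library doses 57.5 and 19.1 uM final.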
KDM5B inhibitor: Primary screen for KDM5B Histone Demethylases FDH-coupled qHTS. Lysine-specific demethylase 5B (Homo sapiens), Q9UGL1. KDM5B demethylase, FDH-coupled NADH fluorescence (FDH is formaldehyde dehydrogenase). Potency, µM (doses to about 57.7 µM), most hits filed as inhibitors. actives 2.6% (n = 220,000). AID 1347165, 2019; also: potency is read from the fitted curve at half-maximal effect; 0% is about no effect; nearly all actives have a fitted effect of over 70% in size
Target sequence (Q9UGL1 whole entry, looked up): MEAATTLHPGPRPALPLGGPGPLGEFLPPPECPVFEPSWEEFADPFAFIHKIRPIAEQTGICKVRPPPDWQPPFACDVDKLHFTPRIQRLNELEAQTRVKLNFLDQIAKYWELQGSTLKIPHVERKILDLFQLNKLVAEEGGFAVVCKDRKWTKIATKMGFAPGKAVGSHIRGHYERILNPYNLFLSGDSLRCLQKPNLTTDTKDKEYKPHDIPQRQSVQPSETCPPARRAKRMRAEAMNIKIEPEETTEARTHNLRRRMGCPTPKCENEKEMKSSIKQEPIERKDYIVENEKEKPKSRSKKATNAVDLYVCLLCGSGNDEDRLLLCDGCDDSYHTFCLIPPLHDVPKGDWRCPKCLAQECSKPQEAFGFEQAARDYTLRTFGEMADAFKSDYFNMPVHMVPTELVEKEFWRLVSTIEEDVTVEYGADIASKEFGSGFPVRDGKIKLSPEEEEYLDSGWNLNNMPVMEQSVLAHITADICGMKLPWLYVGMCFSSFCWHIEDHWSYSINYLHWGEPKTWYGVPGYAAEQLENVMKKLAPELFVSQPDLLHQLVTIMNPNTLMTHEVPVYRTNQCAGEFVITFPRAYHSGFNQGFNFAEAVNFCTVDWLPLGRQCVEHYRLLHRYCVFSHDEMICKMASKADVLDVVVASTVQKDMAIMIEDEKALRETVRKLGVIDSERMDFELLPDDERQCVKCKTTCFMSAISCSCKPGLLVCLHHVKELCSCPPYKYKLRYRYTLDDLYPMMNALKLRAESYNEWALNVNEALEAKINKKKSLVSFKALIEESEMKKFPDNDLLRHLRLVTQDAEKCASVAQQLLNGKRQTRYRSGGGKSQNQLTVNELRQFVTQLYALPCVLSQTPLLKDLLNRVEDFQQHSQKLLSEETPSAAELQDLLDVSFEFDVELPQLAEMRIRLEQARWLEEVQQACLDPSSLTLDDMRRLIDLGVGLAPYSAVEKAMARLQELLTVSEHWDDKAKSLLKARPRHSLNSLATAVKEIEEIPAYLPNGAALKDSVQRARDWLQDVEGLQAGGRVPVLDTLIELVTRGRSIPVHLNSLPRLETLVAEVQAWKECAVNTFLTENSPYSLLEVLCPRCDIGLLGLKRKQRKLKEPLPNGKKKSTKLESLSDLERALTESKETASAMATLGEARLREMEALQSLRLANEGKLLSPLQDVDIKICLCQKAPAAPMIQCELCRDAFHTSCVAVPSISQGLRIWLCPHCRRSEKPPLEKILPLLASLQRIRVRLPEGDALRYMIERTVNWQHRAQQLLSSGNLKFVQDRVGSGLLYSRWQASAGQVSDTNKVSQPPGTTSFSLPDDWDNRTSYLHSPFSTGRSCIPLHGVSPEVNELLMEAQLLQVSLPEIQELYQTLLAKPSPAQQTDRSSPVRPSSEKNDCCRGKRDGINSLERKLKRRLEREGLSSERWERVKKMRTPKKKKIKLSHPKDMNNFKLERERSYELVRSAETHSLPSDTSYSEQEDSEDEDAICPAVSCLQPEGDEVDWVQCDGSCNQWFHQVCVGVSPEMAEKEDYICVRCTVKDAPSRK
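Here, H3K4me3 peptide (12.5 µM in substrate mix) is demethylated by KDM5BΔAP, 200 nM final, after 10 min compound exposure. Formaldehyde product is coupled through FDH (0.25 U/mL in mix) to NADH fluorescence; 30-min ΔRFU feeds dose-response curves.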
HEK293 viab: GF-AFC viability counterscreen for inhibitors of alpha-synuclein gene (SNCA) expression | HEK-293-SNCA-luc viability, GF-AFC fluorescence, 24 h | Potency, µM (series often up to 57.1 µM), inactives show at the top dose activity change, negative = cytotoxicity, hits mostly cytotoxic | actives 0.12% (n = 150,000);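 also: potency is read from the fitted curve at half-maximal effect; 0% = DMSO-treated cells and -100% = medium-only wells without cells; nearly all actives have a fitted effect of over 30% in size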
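Cytotoxicity counterscreen: after 24 h compound treatment of genome-edited SNCA-luciferase HEK-293 cells, live-cell protease substrate GF-AFC read by fluorescence after 30 min; activity scaled between DMSO (0%) and medium-only (-100%), curves Hill-fitted.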
IP6K1 conf: Confirmatory qHTS assay for small molecule inhibitors of Inositol hexaphosphate kinase 1 (IP6K1) | actives 13% (n = 1,200) | Potency, µM (top dose mostly 49 µM), for the others: at the highest dose activity change, negative = inhibition, actives largely listed as inhibitors | shares compounds with IP6K1 inh | recombinant IP6K1 kinase, ADP-Glo luminescence, 2 h; also: potency is read from the fitted curve at half-maximal effect; % is scaled to controls: 0 for no effect and ±100 for the full control effect; nearly all actives have a fitted effect of over 65% in size
An asterisk follows results filed as active; i = inactive; u = inconclusive; x = no result given; ! = not confirmed by another sample; [ ] = dose if it differs, or a comment. Unless noted, calls follow the shape of the dose curve; as a rule, active = well fitted curve in the direction sought with a large enough effect; inconclusive = small, poorly fitted or top-dose-only effect, or another doubt; inactive = no such curve, though single readings can be large; an effect the other way counts as inactive or inconclusive.

SMILES	SNCA expr inh	IP6K1 inh	KDM5B inhibitor	HEK293 viab	IP6K1 conf
CN(C)C(=O)N1C2CCC1CN(c1ccc(C(F)(F)F)cc1)C2	u	-26.5*	i	-11.0%	u
COc1ccc(CN2CCC[C@H]2c2nc(-c3ccc(N4CCC(C(N)=O)CC4)nc3)no2)c(O)c1	3.0%	12.2	i	4.2%	x
COc1ccc(OC)c(CN2CCNc3cc(-c4ccnc(C)c4)ncc3C2)c1	44.7%[87.6 µM]	-27.4*	i	-19.9%[87.6 µM]	3.4%
COc1cccc(NC(=O)CSCc2cc(=O)c3ccc(C)c(C)c3[nH]2)c1	13.8%	-37.4*	i	6.3%	u
CCOc1ccc2c(n1)CCN(C(=O)Cc1cccc(OC)c1)C2	48.1%	-26.2*	i	2.7%[12.5 µM]	-22.6%
c1ccc(CN2CCn3c(nnc3C3CCCNC3)C2)cc1 (centres undefined)	-27.4%	6.2	i	-1.1%	x
c1ccc(Oc2cc3c(cn2)NCCN(Cc2ccsc2)C3)cc1	11.3%[87.6 µM]	-29.3*	u	6.4%[87.6 µM]	-3.9%
Cn1cc(CNc2ccc(-c3nc(-c4cccc(C(F)(F)F)c4)no3)cn2)cn1	60.2%	-32.6*	u	-14.1%	u
COCC1CN(C)CC12CCN(Cc1ccc(OC)cc1)CC2 (centres undefined)	-8.0%	15.1	u	-2.0%	x
COc1ccccc1Cn1c(C2CC(=O)N(c3ccccc3OC)C2)nc2ccccc21 (centres undefined)	12.8%	-43.1*	u	u	12.1%
O=C(NCCc1ccccc1)c1ccc2nc(N3CCCCC3)sc2c1	181.1%	-30.8*	i	13.8%	-17.7%
COc1ccc2c(c1)c(CN1CCOCCNC(=O)CC1)cn2C(C)C	-4.3%	10.5	20µM*	-4.5%	x
OCCC1CN(CCOc2ccc(F)cc2)CCN1CC1CCCCC1 (centres undefined)	-2.6%	-2.0	i	7.1%	x
Fc1ccc(-c2csc(=Nc3cccc(C(F)(F)F)c3)n2Cc2ccc3c(c2)OCO3)cc1	1.5%	-25.8*	u	13.4%	2.5%
CCCC(=O)c1ccc(OC(=O)c2c(-c3ccccc3Cl)noc2C)cc1	3.8%	-34.9*	u	2.9%	-11.7%
CCC(=O)N1CCCC(Cc2nc(C3CCOCC3)no2)C1 (centres undefined)	-23.8%	4.0	i	-6.9%	x
Cn1cccc1CN1CCCC(C(=O)NCc2ccccc2)CCNC(=O)CC1 (centres undefined)	-12.0%	1.8	u	-0.3%	x
COc1ccccc1C(=O)Nc1ccc(S(=O)(=O)Nc2nc(C)cc(C)n2)cc1	33.3%	-28.9*	u	-18.0%	u
Cc1ccc([S+](=O)([O-])NC2CCN(Cc3cccc(-c4cccs4)c3)CC2)cc1	-18.4%	7.4	x	4.1%[12.5 µM]	x
Cc1cccc2sc(N3CCN(C(=O)c4ccco4)CC3)nc12	124.6%	18.7	i	8.5%	x
O=C(CCCc1ccccc1)N1CCCC(CN2CCCC2)CC1 (centres undefined)	74.6%	-8.5	x	-22.9%	x
Cc1ccccc1-c1nc(N2CCOCC2)cc2c1CN(c1ccccc1)C2=O	-0.1%[87.6 µM]	13.6	35.5µM*	-3.0%[87.6 µM]	x
Cc1cc(NC(=O)COC(=O)c2nn(C(C)C)c(=O)c3ccccc23)no1	x	x	i	x	x
CC(Sc1n[nH]c(-c2cccs2)n1)C(=O)Nc1ccc(F)cc1 (centres undefined)	x	x	i	x	x
CCCNc1c(NC(=O)Nc2ccccc2OCC)c(=O)oc2ccccc12	x	x	i	x	x
SMILES	SNCA expr inh	IP6K1 inh	KDM5B inhibitor	HEK293 viab	IP6K1 conf
N#Cc1ccc(-c2cnc3[nH]cc(NC(=O)c4cccnc4)c3c2)cc1	x	-27.7*	x	-16.6%	u
Cc1cc(C)c(NC(=O)Cn2c(=O)n(-c3ccc(F)cc3)c(=O)c3c(C)c(C(=O)N(C)C)sc32)c(C)c1	3.6%	-27.0*	i	13.1%	-6.0%
O=C(Cc1cccc(Cl)c1)NCc1ccnc2[nH]ccc12	32.1%[87.6 µM]	16.2	i	15.7%[87.6 µM]	x
COc1ccc(Nc2ccnc(N3CCN(C(=O)Cc4ccc(F)cc4)CC3)n2)cc1	u	1.0	x	-17.4%[12.5 µM]	x
Cc1nc2cc(-c3cccc(F)c3)nn2c(C)c1CCC(=O)NC(C)c1ccccc1 (centres undefined)	u	-25.5*	u	u	1.4%
CN1C[C@@H](NC(=O)Nc2ccccc2)C[C@H]1c1nc(-c2ccccc2)no1	48.9%[87.6 µM]	-25.3*	35.5µM*	1.5%[87.6 µM]	u
CCCc1nnc([C@H]2CCN(Cc3ncc[nH]3)C2)o1	18.9%[87.6 µM]	1.4	u	1.9%[87.6 µM]	x
COc1ccc(Cn2c(=O)c(C(=O)NCc3cccc(C(F)(F)F)c3)nc3cccnc32)cc1	-5.3%	-4.4	x	7.6%	x
O=C(c1cc(Cl)ccc1F)N1CCN(C(=O)c2nnn3c2COC(c2ccccc2)C3)CC1 (centres undefined)	3.3%	-32.2*	i	-9.8%	-8.6%
O=C(NCCc1ccccc1)c1cc2n(n1)CC(c1ccc3c(c1)OCO3)OC2 (centres undefined)	-3.8%	7.7	u	-6.3%	x
CC(C)c1cc(C(C)C)c(CC(=O)NS(=O)(=O)Oc2c(C(C)C)cccc2C(C)C)c(C(C)C)c1	23.4%	-32.4*	x	-28.2%	u
COC(=O)CCNC(=O)/C=C/c1cccc(C)c1	x	x	i	x	x
Cc1cccc(Cc2c(C)nc3c(-c4ccccc4)c(C)[nH]n3c2=O)c1	-12.6%	-33.8*	u	-8.6%	u
NC(=O)Cc1c[nH]c2ncc(-c3ccc(F)cc3)cc12	9.9%[87.6 µM]	-29.2*	35.5µM*	6.1%[87.6 µM]	u
Cc1cccc(Nc2c3c(nc4nncn24)CCC3)c1C	47.8%	-26.9*	i	-9.1%	-2.7%
O=c1c(S(=O)(=O)c2ccc(Cl)cc2)cn(Cc2ccc(F)cc2)c2ccc(F)cc12	23.5%	-37.6*	i	13.9%	u
Nc1nc2c(s1)C(c1cccc(F)c1)CC(=O)N2 (centres undefined)	67.7%	-31.2*	i	0.0%	u
Cc1ccc([S+](=O)([O-])NC2CCN(c3nc4ncccc4o3)CC2)cc1	-4.9%	0.7	u	-7.2%	x
Cn1ncc2c(C(=O)NCc3ccccn3)cc(-c3cccc(C(F)(F)F)c3)nc21	-27.7%	1.0	x	-15.4%	x
Cc1ccc(NC(=O)/C(C#N)=C/c2cc(C)n(-c3ccc(Br)cc3)c2C)cc1C	u	-28.6*	u	u	-11.0%
CCOCC(=O)N1CCCn2cc(-c3ccccc3)nc21	10.9%	0.6	u	-6.6%	x
O=C(C1CCCN1C(=O)C1CC1)N1CCC(c2nc3ccncc3[nH]2)C1 (centres undefined)	5.2%[87.6 µM]	-26.7*	x	11.0%[87.6 µM]	-3.6%
